# Target: AMP-activated protein kinase, AMPK (Homo sapiens) (UniProt P54646+O43741+P54619+Q9UGJ0+Q9Y478+Q13131+Q9UGI9)
# Assay: AMP-dependent Kinase enzyme assay. An in vitro enzyme assay that detects ADP turnover that is directly proportional to AMPK activity. This uses naive AMPK that is activated during the assay with MK-8722
# Format: functional
# Parameters: scale not given: direction of the effect not stated beside the values
# Settings: 30 µM
row,Compound,Percent Effect
1,O=C(NCC1CCOC1)c1cc(-c2cccc(Cl)c2)[nH]n1 (stereo not given),7.17%
2,COc1cc(NC2CCCN(c3ncccn3)C2)cc(OC)c1 (stereo not given),-64.1%
3,CN(C)c1nc2sc(C(=O)N3CCN(C(=O)OC(C)(C)C)CC3)cc2s1,63.5%
4,CC(Cc1cccc(F)c1)C(=O)NS(=O)(=O)c1ccc2c(c1)OCCO2 (stereo not given),3.32%
5,Cn1ccnc1-c1nc(N2CCCCC2)ncc1-c1ccccc1F,9.62%
6,CC(C)Cn1nc(-c2ccc(C(=O)O)cc2)cc1-c1ccc(F)cc1,22.7%
7,Cc1oc(-c2ccco2)nc1CN1CCc2cncnc2C1,-10.6%
8,CCC(C)NC(=O)Nc1cccc(OC)c1 (stereo not given),-9.8%
9,CCOCCC(=O)NC(c1noc(C)n1)c1ccccc1F (stereo not given),1.15%
10,COc1ccc(N2CCC(NC(=O)c3ccc(C#N)cc3)CC2)cc1,5.1%
11,Cc1cc(NC(C)c2csc(C)n2)n2nc(C)c(C)c2n1 (stereo not given),10%
12,COc1c(C)cnc(CN2CCCC2c2noc(C3CC3)n2)c1C (stereo not given),-14.3%
13,COCc1nc2cc3c(cc2c(=O)o1)OCCCO3,-7.41%
14,CN(C)CC(=O)NC1CC(C)(C)Cc2nc(C(C)(C)C)ncc21 (stereo not given),-0.385%
15,Cc1cccc(COc2ccc(C(C)NC(=O)CNC(N)=O)cc2)c1 (stereo not given),1.42%
16,O=C(NCCC1CN(C2CCCC2)CCO1)c1cc(=O)[nH]c(=O)[nH]1 (stereo not given),-0.888%
17,NC(=O)COc1ccc(CN2CC[C@@]3(O)CCCC[C@H]3C2)cc1Cl,3.71%
18,CC(C)Oc1cccc(CN(C)C(=O)Nc2cccn(C)c2=O)c1,-63%
19,Cc1nccn1-c1nccnc1C1CCCN(C)C1 (stereo not given),1.28%
20,O=C(NCC[S+]([O-])c1ccccc1)c1ccc2[nH]c(=O)[nH]c2c1 (stereo not given),6.24%

row,Compound,Percent Effect
1,CC(O)c1cccc(OCc2ccon2)c1 (stereo not given),4.94%
2,CCN(Cc1cccnc1)C1CCN(c2ccccc2)C1=O (stereo not given),-2.42%
3,CCCC1COCCN1Cc1ccc(S(=O)(=O)NC)cc1 (stereo not given),0.167%
4,Cc1ncsc1C(=O)OCCN1CCCc2ccccc21,8.19%
5,Cc1nc(C2CCCNC2)cc(N2CCc3nc(N)sc3C2)n1 (stereo not given),3.73%
6,CC(C)c1nnc2n1CCN(Cc1ccc3c(c1)OCCO3)C2,3.43%
7,COc1ccc(C2CCN(S(=O)(=O)CCCC#N)CC2)cc1,-2.21%
8,Cc1ccc(C(=O)NCCN2CCOCC2)cc1N(C)S(C)(=O)=O,4.72%
9,CC(C)(C)c1n[nH]cc1CNC1CCC(OCC(F)(F)F)CC1 (stereo not given),3.73%
10,COCC(=O)NCc1ccc(-c2ncncc2C(=O)N(C)C)cc1,5.99%
11,O=S(=O)(Nc1ccc2c(c1)OCCO2)N1CCCCC1,12.8%
12,Cc1nc(CNCC2CNc3ccnn3C2)cs1 (stereo not given),-8.22%
13,CC(C)c1noc(C(C)N2CCC(c3nc4ccccc4[nH]3)CC2)n1 (stereo not given),0.872%
14,CCCNC(=O)c1cnc2n1CCCC2,0.00547%
15,Cc1noc(C)c1C(=O)N(C)C(C)c1ccncc1 (stereo not given),-0.736%
16,CCc1nc2n(n1)CC(NCc1cc3ccccc3o1)CC2 (stereo not given),-3.35%
17,CC(C)c1nnc(CN2CCc3ccc(S(N)(=O)=O)cc32)o1,-0.483%
18,COC1CCN(c2ccc(F)cc2CN(C)CC(N)=O)CC1,5.84%
19,N#CC1(NC(=O)CN2CCc3c(ncn3C3CC3)C2)CCCC1,-7.46%
20,Cc1ccc2nc(CNCCCOc3ccccc3)cc(O)c2c1,2.49%
